# Among all 2,100 compounds or so, about 650 (31%) were called active. Inconclusive results (about 16%) are left out. The list shows a part of the results. Values without a mark were called inactive. Calls come from the whole dose curve; as a rule, active = well fitted inhibition curve with a large enough effect; inconclusive = small, poorly fitted or top-dose-only effect; inactive = flat fitted curve, though single readings scatter.
# Assay: qHTS for inhibitors of Vif-A3G interactions: Cherry picks; note: nearly all actives have a fitted effect of over 80% in size; for activity, negative = fluorescence increase: % of control where 0% means no effect
# Details: HeLa A3G-eYFP + Vif (tagged APOBEC3G with the HIV-1 protein that degrades it), 24 h; Potency: eYFP fluorescence increase; series mostly up to 36.9 µM; activity, negative = fluorescence increase: at the top concentration
# Summary of the method: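 HeLa cells stably expressing A3G-eYFP and Vif, cultured overnight then exposed to compounds at several concentrations for 24 hours at 37 C, 5% CO2; cellular yellow fluorescence (488 nm ex, 500-530 nm em) imaged on Acumen, MG132 positive control.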
# Potency is the fitted concentration of half-maximal effect.
Structure (SMILES),Potency,"activity, negative = fluorescence increase"
COc1cccc(Sc2ccccc2/C=N/NC(N)=O)c1,,-2.6%
CC(=O)Nc1sc(C)c(C)c1C(=O)OCC(=O)Nc1ccccc1,20.6 µM (active),
Cc1ccc2nsnc2c1NC(=O)c1ccc(-c2cc(Cl)ccc2Cl)o1,15.8 µM (active),
COc1ccccc1NC(=O)Cc1ccc(-c2ccccc2)cc1,,5.42% [at 46.1 µM]
CCN(CC)S(=O)(=O)c1cc([N+](=O)[O-])ccc1N=Nc1c(O)[nH]c2ccccc12,20.6 µM (active),
COc1cc(C=C2C(=O)c3ccccc3C2=O)cc(OC)c1OC,,-7.56% [at 46.1 µM]
CCN(CC)c1ccc(/C=C/C2=C3C=CC=CC3NC=C2)cc1 (configuration not stated),18.4 µM (active),
COCCCN(C(C)=O)c1nc(-c2ccc(OC)cc2)cs1,,-3.78%
O=C1S/C(=C\c2ccc(N3CCOCC3)o2)C(=O)N1c1ccccc1,2.8 µM (active),
COc1cccc(C(=O)c2sc3nc(-c4ccccc4)cc(C(F)(F)F)c3c2N)c1,1.64 µM (active),
CC(C)(C)C(=O)Nc1sc2c(c1C#N)CCN(Cc1ccccc1)C2,,-0.815% [at 46.1 µM]
O=C(c1ccccc1)C1C(=O)c2ccccc2C1=O,,11.2% [at 46.1 µM]
CCCSc1nnc(N2C(=O)C(O)=C(C(=O)c3ccco3)C2c2ccccc2F)s1 (configuration not stated),,-1.17% [at 46.1 µM]
CCOC(=O)c1cc(-c2ccccc2)sc1NC(=S)Nc1cc(C)ccn1,10.3 µM (active),
Cc1ccccc1NC(=O)c1sc2nc3c(c(-c4ccco4)c2c1N)CCC3,,-13.1%
CCOC(=O)C(=Cc1ccc(-n2ccnc2)cc1)C(=O)OCC,,-3.07%
O=c1[nH]c2ccccc2n2c(C(F)(F)F)nnc12,16.4 µM (active),
O=C(N/N=C/c1ccc([N+](=O)[O-])o1)c1sc2ccccc2c1Cl,18.4 µM (active),
COc1ccccc1N1CCN(C(=O)c2cc(=O)c3cc(C)ccc3o2)CC1,,-7.42%
COc1cc(/C=C/C(=O)c2ccc([N+](=O)[O-])o2)ccc1O,,-11.6%
Cc1cc(N/N=C/c2ccc([N+](=O)[O-])o2)nc2ccccc12,20.6 µM (active),
CCOC(=O)/C=c1\s/c(=C\c2ccccc2C)c(=O)n1CC(=O)NCc1ccc2c(c1)OCO2,15.8 µM (active),
CCc1cc[n+](-c2nc3ccccc3nc2[N-]S(=O)(=O)c2ccc(Br)s2)cc1,20.6 µM (active),
O=c1[nH]cnc2n[nH]nc12,,-24.1% [at 46.1 µM]
Cc1ccccc1NC(=O)c1ccc2c(c1)c(C)c(C)n2Cc1ccccc1,,-2.97% [at 46.1 µM]
COc1ccccc1C(=O)NC(=S)Nc1ccc(NC(=O)c2ccco2)cc1,,0.442%

Structure (SMILES),Potency,"activity, negative = fluorescence increase"
CCOC(=O)c1[nH]c(C)c(C(=O)Nc2ccc(C)cc2C)c1C,,-4.32%
Cn1cccc1/C=C1\SC(=O)N(c2ccc(O)cc2)C1=O,20.6 µM (active),
COC(=O)c1ccc(NC(=O)CC2Nc3cc(C)c(C)cc3NC2=O)cc1 (configuration not stated),23.1 µM (active),
O=S(=O)(Nc1cc(Sc2ncn[nH]2)c(O)c2ccccc12)c1ccccc1,,-17.9%
CCn1c(O)c(/C=N/NC(=O)c2ccncc2)c(=O)n(CC)c1=S,,9.98% [at 46.1 µM]
Cc1nc2c3ccccc3n(Cc3ccccc3F)c2s1,,5.45%
Cc1c(C(=O)OC2CCCCC2)[nH]c2c1C(=O)CC(c1ccccc1Cl)C2 (configuration not stated),,-1.35% [at 46.1 µM]
Cc1cc(NC(=O)Nc2nnc(N(C)Cc3ccccc3)s2)ccc1Br,,-0.0185% [at 46.1 µM]
C/C(=N\NC(=S)NCc1ccccc1)c1cccs1,,-8.35% [at 46.1 µM]
Cc1cc(C)c(S(=O)(=O)N2CCCCC2CCNC(=O)C(=O)NCc2ccco2)c(C)c1 (configuration not stated),,-17.1%
Cc1cccc(C)c1NC(=S)NC(C)CCc1ccccc1 (configuration not stated),,8.84% [at 46.1 µM]
c1ccc2c(c1)nc(N1CCOCC1)c1nnnn12,,4.21% [at 46.1 µM]
CCCn1nc(C(=O)N2CC(=O)Nc3ccccc32)c2ccccc2c1=O,,-5.96%
O=[N+]([O-])c1ccc(/C=C/C2=NN(c3ccccc3)C(c3ccco3)C2)o1 (configuration not stated),3.66 µM (active),
O=C(Nc1ncccn1)c1ccc([N+](=O)[O-])o1,,-21.8%
CC[n+]1c(/C=C/Nc2ccccc2)oc2ccc(OC)cc21,20.6 µM (active),
COc1ccc(OC)c(NC(=O)c2sc3nc(Cc4ccccc4)cc(C(F)(F)F)c3c2N)c1,4.61 µM (active),
COc1cc(-c2noc(C)c2/C=C/c2cccc([N+](=O)[O-])c2)cc(OC)c1OC,,-7.09%
CC1Sc2ccc(C(=O)NCc3ccccn3)cc2NC1=O (configuration not stated),,-21% [at 46.1 µM]
COc1ccc(OC)c(NCc2cccn2-c2nnc(N3CCC(C)CC3)s2)c1,,-2.15% [at 46.1 µM]
CC(=O)Nc1ccc(S(=O)(=O)N2CCSc3ccccc32)cc1,,-1.38%
COc1ccc(NC(=O)CSc2ccc3c4c(cccc24)C(=O)c2ccccc2-3)cc1,7.31 µM (active),
CCN(C)c1ccc(/C=N\n2nnnc2N)cc1,,-4.68%
Cc1cc(C)n(-c2nnc3n2N=C(c2c[nH]c4ccccc24)CS3)n1,,-5.16%
O=C(NC(=S)Nc1ccccc1N1CCCCC1)c1ccccc1,,13.5% [at 46.1 µM]
N#C/C(=C/c1ccc(N2CCCCCC2)o1)c1cccc(F)c1,3.66 µM (active),

Structure (SMILES),Potency,"activity, negative = fluorescence increase"
CC1CC(=O)C2=C(C1)OC(N)=C(C#N)C2c1coc2ccccc2c1=O (configuration not stated),23.1 µM (active),
Cc1cccc(C=Nc2ccccc2C(N)=O)c1,,3.09%
CC(C)NC(=S)N/N=C1\CCCCc2ccccc21,,10.1% [at 46.1 µM]
COc1ccc(S(=O)(=O)NN(C)c2nc(C(F)(F)F)nc3ccccc23)cc1,,1.47%
O=C(NCc1ccccc1C(F)(F)F)c1cccc2c1C(=O)c1ccc(N3CCC(N4CCCCC4)CC3)cc1S2(=O)=O,20.6 µM (active),
CCOC(=O)c1c(CN(CC)CC)n(-c2ccccc2)c2ccc(O)cc12,,-3%
CC(=O)c1cccc(-c2ccnc3c2CC(C(=O)Nc2ccc4c(c2)OCO4)O3)c1 (configuration not stated),,-0.931%
COc1ccc(-c2cnc3c(NC=O)cc(-c4ccccc4)cn23)cc1OC,,-28.9%
COc1ccccc1OCC(=O)NNC(=O)Nc1ccc(Cl)cc1,,-5.61%
C[C@]1(O)CC(=O)C=C[C@H]1Nc1ccccc1,,3.1%
COc1cccc(NC(=O)c2sc3nc(C)c(C(=O)Nc4ccc(C)cc4C)c(-c4ccco4)c3c2N)c1,,-28.7% [at 46.1 µM]
COc1ccccc1/C=N/NC(=O)c1cc2c(OC)c(OC)ccc2[nH]1,,-4.72%
CCOC(=O)N1CCN(C(=O)c2[nH]c(C(F)(F)F)nc2-c2ccccc2)CC1,,-3.99%
COc1ccc(/C=C/C=C2\NC(=S)NC2=O)cc1,6.51 µM (active),
O=C(CN1c2ccccc2Sc2ccccc21)NNC(=O)Nc1cccc(Cl)c1,,-2.17%
c1ccc2c(CCc3c[nH]c4ccccc34)ccnc2c1,23.1 µM (active),
COc1ccc(OC)c(Nc2ncnc3c2cnn3-c2cccc(Cl)c2)c1,,-1.34% [at 46.1 µM]
COc1cc(N2CCCC2)c(OC)cc1/C=C(/C#N)c1ccc(F)cc1,18.4 µM (active),
C/C(=N\NC(=S)NC(C)C)c1ccc(C(C)(C)C)cc1,,-8.17% [at 46.1 µM]
Cc1cc2ccccn2c1C(=O)c1ccc([N+](=O)[O-])o1,18.4 µM (active),
CCN(CC)c1ccc2cc(-c3nc(-c4cccs4)no3)c(=O)oc2c1,2.91 µM (active),
COc1ccccc1-c1cc(NC=O)c2ncc(-c3cccc(C(=O)N(C)C)c3)n2c1,,-7.96%
Cc1ccc2oc(/N=C(\N)NC(=O)C(C)(C)C)nc2c1,,-6.59% [at 46.1 µM]
CCN(Cc1ccccc1)c1ccc(/C=C(\C#N)c2ccccn2)cc1,,-5.57% [at 46.1 µM]
CN(C)c1ccc(/C=C/C(=O)c2c(O)c3ccccc3oc2=O)cc1,1.46 µM (active),
CCN(CC)c1ccc2cc(-c3nc(-c4ccccc4)no3)c(=O)oc2c1,4.61 µM (active),

Structure (SMILES),Potency,"activity, negative = fluorescence increase"
CCN(CC)c1nc2ccccc2nc1C(C#N)C(=O)NCCc1ccccc1 (configuration not stated),3.66 µM (active),
O=C1CC(c2cc(F)ccc2F)c2cc3c(cc2N1)CCC3 (configuration not stated),,-1.72%
CC1CC(C)(C)Nc2ccc(OC(=O)c3ccco3)cc21 (configuration not stated),20.6 µM (active),
Cc1cccc2cc3c(N)c(C(=O)N4CCCc5ccccc54)sc3nc12,14.6 µM (active),
CCC[N+](C)(C)c1ccc(/C=C/c2ccncc2)cc1,18.4 µM (active),
Cc1ccc(-c2cc(NC=O)c3ncc(-c4cccc(C(=O)N(C)C)c4)n3c2)cc1,,-12.4%
O=C1N/C(=N\N=C\c2ccco2)SC1Cc1ccccc1[N+](=O)[O-] (configuration not stated),,2.93% [at 46.1 µM]
C=CCNc1nc2cc(-c3cccc(Cl)c3)sc2c(=O)n1C,,0.835%
Cc1ccc(NC(=S)Nc2ccccn2)c(C)c1,,7.06% [at 46.1 µM]
CCOC(=O)CCc1ccc(NC(=O)/C=C/c2ccc([N+](=O)[O-])o2)cc1,23.1 µM (active),
CCCC(=O)NC(c1ccc(OC)cc1)c1c(O)ccc2ccccc12 (configuration not stated),,-6.1%
Cc1cc2cc(C#N)c(SCC(=O)Nc3nonc3C)nc2cc1C,14.6 µM (active),
COc1cc2c(cc1OC)C(C)N(C(=O)c1cc(C)on1)CC2 (configuration not stated),,-1.83%
Cc1c(=O)n(OCc2ccc(Cl)cc2)c2ccccc2[n+]1[O-],,-13.2%
C(=Cc1c[nH]c2ccccc12)c1ccc2ccccc2n1,20.6 µM (active),
COc1ccc(C2C(C#N)=C(N)Oc3c2ccc2cccnc32)cc1OC (configuration not stated),,-2.64%
C=C(NC(=O)C(=C)NC(=O)c1csc(C2=NC3c4csc(n4)C4NC(=O)c5csc(n5)C(C(C)(O)C(C)O)NC(=O)C5CSC(=N5)/C(=C/C)NC(=O)C(C(C)O)NC(=O)c5csc(n5)C3(CC2)NC(=O)C(C)NC(=O)C(=C)NC(=O)C(=C)NC(=O)C(C(C)C)NC2C=Cc3c(C(C)O)cc(nc3C2O)C(=O)OC4C)n1)C(N)=O (configuration not stated),4.44 µM (active),
COc1ccccc1C1=NOC(COc2ccc3c(C)cc(=O)oc3c2)C1 (configuration not stated),,-2.24%
CN1CCN(c2nc3ccccc3nc2NS(=O)(=O)c2ccc(Br)cc2)CC1,,6.19% [at 46.1 µM]
Cc1c(C(=O)Nc2cnccn2)oc2ccccc12,,-1.49%
CN1/C(=C/C=C(C#N)C#N)C(C)(C)c2ccccc21,18.4 µM (active),
N#Cc1c(NC(=O)/C=C/C(=O)O)sc2c1CCN(Cc1ccccc1)C2,,-27.1% [at 46.1 µM]
Cc1sc(-c2cc3c([nH]c2=O)CC(c2ccccc2)CC3=O)nc1-c1ccc(Cl)cc1 (configuration not stated),20.6 µM (active),
Cc1c(N/N=C(\C#N)C(=O)c2ccc(Cl)cc2)c(=O)n(-c2ccccc2)n1C,20.6 µM (active),
